Assay results from PubChem BioAssay (Tox21).
Results filed as inconclusive are left out. Active and inactive are the calls of the source. Unless noted, the call rests on the fitted dose curve; in most records, active means well fitted curve in the direction sought with a large enough effect in the repeat runs; inconclusive means weak or mixed curves; inactive means no such curve, though single readings can be large; an effect the other way counts as inactive or inconclusive.

What was measured:
[1] = biological target: Estrogen receptor beta (Homo sapiens) (UniProt Q92731); assay: qHTS assay to identify small molecule agonists of the estrogen receptor beta (ER-beta) signaling pathway (AID 1259377; active means well fitted activation curve with a large enough effect in the signal ratio in the repeat runs, not every such curve was filed as active; the % refers to the signal ratio)
Outline: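 Measured by fluorescence intensity from a B/G FRET beta-lactamase substrate (2 h, room temperature) in ER-beta-UAS-bla HEK293T cells treated with DMSO-dissolved compounds for 16 hr at 37C and 5% CO2.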

[2] = biological target: Estrogen receptor beta (Homo sapiens) (UniProt Q92731); assay: qHTS assay to identify small molecule antagonists of the estrogen receptor beta (ER-beta) signaling pathway (AID 1259378; active means well fitted inhibition curve with a large enough effect in the signal ratio in the repeat runs, not every such curve was filed as active; the % refers to the signal ratio)
Outline: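 ER-beta-UAS-bla HEK293T (GripTite) cells in 2% charcoal-stripped FBS medium were preincubated 6 hr at 37C, dosed with compound, then stimulated with 1 nM E2 (final) for 16 hr; beta-lactamase reporter read by B/G FRET fluorescence after 2 hr substrate loading.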

[3] = qHTS assay to identify small molecule agonists of the androgen receptor (AR) signaling pathway in the presence of an antagonist - cell viability counter screen (AID 1259379);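 further: MDA-kb2 human breast cancer cells carrying an MMTV luciferase reporter; series mostly up to about 92 µM; nearly all actives have a fitted effect of over 25% in size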
Outline: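 MDA-kb2 cells (MMTV-luciferase, AR/GR), 3,000/well, 5 h attachment, then 3.0 µM nilutamide (final) and compounds at 15 concentrations. Viability by CellTiter-Fluor fluorescence after 16 h at 37 °C, 0% CO2, in the reporter wells.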

[4] = qHTS assay to identify small molecule agonists of the estrogen receptor beta (ER-beta) signaling pathway - cell viability counter screen (AID 1259380); further: nearly all actives have a fitted effect of over 30% in size; further: potency means the concentration at half of the fitted maximal effect
Outline: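 ER-beta-UAS-bla HEK293T cells in medium with 2% charcoal-stripped FBS, pre-incubated 6 hr, then treated 16 hr at 37C. Cytotoxicity read in the same wells by CellTiter-Glo luminescence after 30 min at room temperature.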

[5] = qHTS assay to identify small molecule antagonists of the estrogen receptor beta (ER-beta) signaling pathway - cell viability counter screen (AID 1259382); further: series mostly up to about 92 µM; nearly all actives have a fitted effect of over 55% in size
Outline: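 ER-beta-UAS-bla HEK293T cells in 2% charcoal-stripped FBS medium, treated with compound plus 1 nM 17-beta-estradiol for 16 h at 37C. Viability read by CellTiter-Glo luminescence after 30 min at room temperature in the same wells.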

[6] = biological target: Estrogen receptor (Homo sapiens) (UniProt P03372); assay: qHTS assay to identify small molecule agonists of the estrogen receptor alpha (ER-alpha) signaling pathway in the presence of an antagonist (AID 1259383; calls by dose curve; further: top concentration of the series differs between compounds; nearly all actives have a fitted effect of over 15% in size)
Outline: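 VM7Luc4E2 cells express endogenous full-length ER-alpha with an ERE-luciferase reporter and were hormone-deprived for 5 days. Compounds at 15 concentrations were added with 10.0nM ICI-182,780 for 22hr at 37C. Luminescence was read with ONE-Glo.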

[7] = qHTS assay to identify small molecule agonists or antagonists of the thyroid stimulating hormone receptor (TSHR) signaling pathway - wild type cell line counter screen (AID 1259384; calls by dose curve)
Outline: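 Wild-type HEK293 cells were plated 18 h at 37 C/5% CO2, pin-dosed with compound plus Ro20-1724 medium, held 30 min at room temperature, then given cAMP-d2 and anti-cAMP-cryptate; fluorescence was read after 1 h. Fifteen concentrations, triplicate.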

[8] = biological target: Thyrotropin receptor (Homo sapiens) (UniProt P16473); assay: qHTS assay to identify small molecule antagonists of the thyroid stimulating hormone receptor (TSHR) signaling pathway (AID 1259385; calls by dose curve; further: nearly all actives have a fitted effect of over 20% in size)
Outline: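 TSHR-HEK293 cells were plated and held 18 h at 37C/5% CO2, then given compound plus Ro20-1724 and stimulated with TSH at 1.5 ng/mL final. After 30 min at room temperature, cAMP was detected with cAMP-d2/anti-cAMP-cryptate (1 h) by fluorescence.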

[9] = qHTS assay to identify small molecule agonists of the estrogen receptor alpha (ER-alpha) signaling pathway in the presence of an antagonist - cell viability counter screen (AID 1259386);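 further: series mostly up to about 92 µM; cells exposed to compounds for 22 h at 37 °C before the viability read; nearly all actives have a fitted effect of over 30% in size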
Outline: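 Cell viability in VM7Luc4E2 cells (endogenous full-length ER-alpha) measured by CellTiter-Fluor fluorescence in the same wells as the luciferase screen. Cells pre-cultured 5 days in charcoal-stripped serum, then treated 22 h with compounds at 15 concentrations plus 10.0nM ICI-182,780.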

[10] = biological target: Progesterone receptor (Homo sapiens) (UniProt P06401); assay: qHTS assay to identify small molecule agonists of the progesterone receptor (PR) signaling pathway (AID 1346784; calls by dose curve; further: nearly all actives have a fitted effect of over 30% in size)
Outline: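 The screen uses PR-UAS-bla HEK 293T cells in charcoal-stripped serum (2%). Compounds are applied for 16 hr at 37C after a 6 hr pre-incubation, and reporter activity is detected with a FRET beta-lactamase substrate after 2 hr at room temperature.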

[11] = biological target: Progesterone receptor (Homo sapiens) (UniProt P06401); assay: qHTS assay to identify small molecule antagonists of the progesterone receptor (PR) signaling pathway (AID 1346795; active means well fitted inhibition curve with a large enough effect in the signal ratio in the repeat runs, not every such curve was filed as active; the % refers to the signal ratio)
Outline: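 After 6 hr plating at 37C in 2% stripped-serum medium, PR-UAS-bla HEK293T cells got compounds, then 1 nM R5020. Sixteen hours later, LiveBLAzer substrate was applied for 2 hr at room temperature and fluorescence was recorded.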

[12] = qHTS assay to identify small molecule antagonists of the progesterone receptor (PR) signaling pathway - cell viability counter screen (AID 1346798); further: series mostly up to about 92 µM; nearly all actives have a fitted effect of over 50% in size
Outline: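 Viability was determined by ATP-based luminescence (CellTiter-Glo) in PR-UAS-bla HEK293T cells cultured in 2% charcoal-stripped serum and incubated 16 hr with compounds under R5020 stimulation.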

[13] = qHTS assay to identify small molecule agonists of the progesterone receptor (PR) signaling pathway - cell viability counter screen (AID 1346799; calls by dose curve; further: nearly all actives have a fitted effect of over 45% in size; further: potency means the concentration at half of the fitted maximal effect)
Outline: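 Viability was scored by ATP luminescence (CellTiter-Glo, 30 min, room temperature) in the same wells used for the reporter readout, after 16 hr compound exposure of PR-UAS-bla HEK293T cells.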

[14] = qHTS assay to identify small molecule antagonists of the TGF-beta/Smad signaling pathway - cell viability counter screen (AID 1346824); further: nearly all actives have a fitted effect of over 50% in size
Outline: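 SBE-bla HEK 293T cells were plated overnight at 37 C, then given compounds in DMSO plus TGF-beta1 (added as 0.25 ng/mL solution) for 5 hr. After the bla read, CellTiter-Glo was added to the same wells and luminescence read after 30 min at room temperature.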

[15] = qHTS assay to identify small molecule agonists of the TGF-beta/Smad signaling pathway - cell viability counter screen (AID 1346829); further: top concentration of the series differs between compounds; nearly all actives have a fitted effect of over 45% in size
Outline: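 Luminescence from CellTiter-Glo, read after a 30 min room-temperature incubation, gives cell viability of SBE-bla HEK 293T cells treated 5 hr with compounds at 37 C.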

[16] = qHTS assay to identify small molecule agonists of the TGF-beta/Smad signaling pathway (AID 1346859; active means well fitted activation curve with a large enough effect in the signal ratio in the repeat runs, not every such curve was filed as active; the % refers to the signal ratio; further: series mostly up to about 77 µM)
Outline: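 Dual-wavelength fluorescence (460/530 nm emission) quantified beta-lactamase expression under the Smad binding element in HEK 293T cells following 5 hr compound treatment at 37 C.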

[17] = biological target: Thyrotropin-releasing hormone receptor (Homo sapiens) (UniProt P34981); assay: qHTS assay to identify small molecule antagonists of the thyrotropin-releasing hormone receptor (TRHR) signaling pathway (AID 1346877; active means well fitted inhibition curve with a large enough effect in the repeat runs, not every such curve was filed as active; further: series mostly up to about 51 µM)
Outline: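 TRHR-expressing HEK293 cells loaded with calcium dye for 2 h at 37 C; compounds pre-incubated 5 min at room temperature before TRH challenge at 1 nM final. Intracellular calcium fluorescence read kinetically for 3 min; 15 concentrations in triplicate.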

[18] = biological target: Thyrotropin-releasing hormone receptor (Homo sapiens) (UniProt P34981); assay: qHTS assay to identify small molecule agonists of the thyrotropin-releasing hormone receptor (TRHR) signaling pathway (AID 1346891; calls by dose curve; further: series mostly up to about 58 µM)
Outline: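 Kinetic fluorescence (3 min, 1 s intervals) reported intracellular calcium after compound transfer onto TRHR-Hek293 cells pre-loaded with dye for 2 h at 37 °C.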

[19] = qHTS assay to identify small molecule antagonists of the sonic hedgehog signaling (Shh) pathway (AID 1259369; calls by dose curve; further: potency means the concentration at half of the fitted maximal effect; nearly all actives have a fitted effect of over 45% in size)
Outline: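 NIH/3T3-derived Gli1-Luc reporter cells plated 4 h, dosed with compound, then stimulated with conditioned medium for 24 h at 37 C. Firefly luciferase luminescence read after 30 min with detection reagent at room temperature.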

[20] = biological target: Androgen receptor (Homo sapiens) (UniProt P10275); assay: qHTS assay to identify small molecule agonists of the androgen receptor (AR) signaling pathway in the presence of an antagonist (AID 1259381; calls by dose curve; further: nearly all actives have a fitted effect of over 15% in size)
Outline: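 MDA-kb2 cells carrying MMTV-luciferase (AR/GR responsive), 3,000 cells/well, co-treated with 3.0 uM nilutamide final. Compounds at 15 concentrations, 16 hr at 37C without CO2. Luciferase luminescence read after 30 min with ONE-Glo.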

Measured: Potency

Sequence of Thyrotropin-releasing hormone receptor (Homo sapiens) (P34981 whole entry, looked up): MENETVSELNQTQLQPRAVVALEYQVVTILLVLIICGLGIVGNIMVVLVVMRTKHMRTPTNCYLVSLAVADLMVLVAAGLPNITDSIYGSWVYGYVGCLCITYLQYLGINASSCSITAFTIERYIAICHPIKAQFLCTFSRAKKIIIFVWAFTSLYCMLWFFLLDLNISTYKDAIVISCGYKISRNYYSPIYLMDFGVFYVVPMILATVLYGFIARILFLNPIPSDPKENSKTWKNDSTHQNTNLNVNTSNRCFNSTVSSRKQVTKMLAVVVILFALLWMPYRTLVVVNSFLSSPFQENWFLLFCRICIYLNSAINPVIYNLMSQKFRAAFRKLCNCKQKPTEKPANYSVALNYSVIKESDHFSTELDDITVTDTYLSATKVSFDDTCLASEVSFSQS
Sequence of Androgen receptor (Homo sapiens) (P10275 whole entry, looked up): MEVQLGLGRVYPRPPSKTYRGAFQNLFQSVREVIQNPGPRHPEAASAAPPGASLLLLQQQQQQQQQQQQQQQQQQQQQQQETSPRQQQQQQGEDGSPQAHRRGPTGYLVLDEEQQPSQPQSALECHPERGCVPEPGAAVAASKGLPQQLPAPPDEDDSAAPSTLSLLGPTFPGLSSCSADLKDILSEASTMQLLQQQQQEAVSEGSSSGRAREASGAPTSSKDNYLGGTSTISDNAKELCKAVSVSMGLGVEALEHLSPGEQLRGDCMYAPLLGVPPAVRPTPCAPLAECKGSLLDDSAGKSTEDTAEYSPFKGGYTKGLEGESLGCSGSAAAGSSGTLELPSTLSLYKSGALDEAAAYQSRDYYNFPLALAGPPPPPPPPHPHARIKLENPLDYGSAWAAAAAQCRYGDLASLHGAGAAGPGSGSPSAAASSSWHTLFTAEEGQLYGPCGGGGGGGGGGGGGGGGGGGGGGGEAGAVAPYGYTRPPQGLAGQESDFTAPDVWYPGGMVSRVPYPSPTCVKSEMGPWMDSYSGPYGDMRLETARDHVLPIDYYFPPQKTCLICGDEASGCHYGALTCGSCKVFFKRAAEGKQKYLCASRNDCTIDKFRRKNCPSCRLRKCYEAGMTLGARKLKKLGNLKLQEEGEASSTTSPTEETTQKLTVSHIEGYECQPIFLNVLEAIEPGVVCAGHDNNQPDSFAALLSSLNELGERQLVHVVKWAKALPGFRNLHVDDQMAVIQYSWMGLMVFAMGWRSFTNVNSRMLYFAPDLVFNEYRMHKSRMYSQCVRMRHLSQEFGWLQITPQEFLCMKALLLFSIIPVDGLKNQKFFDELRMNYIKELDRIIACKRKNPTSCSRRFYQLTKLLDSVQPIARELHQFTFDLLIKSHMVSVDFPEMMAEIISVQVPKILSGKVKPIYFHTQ
Sequence of Progesterone receptor (Homo sapiens) (P06401 whole entry, looked up): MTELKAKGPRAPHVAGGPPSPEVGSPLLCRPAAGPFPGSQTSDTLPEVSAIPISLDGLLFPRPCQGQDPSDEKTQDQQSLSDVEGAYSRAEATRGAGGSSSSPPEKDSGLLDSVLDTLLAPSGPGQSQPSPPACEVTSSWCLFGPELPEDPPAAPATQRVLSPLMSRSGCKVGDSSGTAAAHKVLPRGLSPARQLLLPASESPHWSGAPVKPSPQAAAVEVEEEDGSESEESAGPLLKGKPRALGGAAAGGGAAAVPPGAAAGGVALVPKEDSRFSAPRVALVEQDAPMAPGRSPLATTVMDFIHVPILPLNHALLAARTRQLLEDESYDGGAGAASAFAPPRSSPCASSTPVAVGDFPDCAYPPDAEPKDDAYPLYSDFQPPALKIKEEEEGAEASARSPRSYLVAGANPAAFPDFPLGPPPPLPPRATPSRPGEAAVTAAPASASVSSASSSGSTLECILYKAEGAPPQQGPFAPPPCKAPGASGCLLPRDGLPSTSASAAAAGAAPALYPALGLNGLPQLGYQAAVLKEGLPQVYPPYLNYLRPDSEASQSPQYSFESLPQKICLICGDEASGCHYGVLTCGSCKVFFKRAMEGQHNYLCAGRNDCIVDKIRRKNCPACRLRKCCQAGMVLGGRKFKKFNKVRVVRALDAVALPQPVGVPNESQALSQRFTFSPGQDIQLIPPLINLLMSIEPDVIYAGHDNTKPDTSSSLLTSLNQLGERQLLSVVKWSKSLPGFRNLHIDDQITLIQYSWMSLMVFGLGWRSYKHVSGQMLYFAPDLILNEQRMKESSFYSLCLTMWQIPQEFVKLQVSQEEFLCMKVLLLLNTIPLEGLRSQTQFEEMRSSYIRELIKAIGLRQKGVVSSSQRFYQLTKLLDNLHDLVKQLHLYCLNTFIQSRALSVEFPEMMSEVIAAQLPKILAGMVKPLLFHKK
Sequence of Estrogen receptor beta (Homo sapiens) (Q92731 whole entry, looked up): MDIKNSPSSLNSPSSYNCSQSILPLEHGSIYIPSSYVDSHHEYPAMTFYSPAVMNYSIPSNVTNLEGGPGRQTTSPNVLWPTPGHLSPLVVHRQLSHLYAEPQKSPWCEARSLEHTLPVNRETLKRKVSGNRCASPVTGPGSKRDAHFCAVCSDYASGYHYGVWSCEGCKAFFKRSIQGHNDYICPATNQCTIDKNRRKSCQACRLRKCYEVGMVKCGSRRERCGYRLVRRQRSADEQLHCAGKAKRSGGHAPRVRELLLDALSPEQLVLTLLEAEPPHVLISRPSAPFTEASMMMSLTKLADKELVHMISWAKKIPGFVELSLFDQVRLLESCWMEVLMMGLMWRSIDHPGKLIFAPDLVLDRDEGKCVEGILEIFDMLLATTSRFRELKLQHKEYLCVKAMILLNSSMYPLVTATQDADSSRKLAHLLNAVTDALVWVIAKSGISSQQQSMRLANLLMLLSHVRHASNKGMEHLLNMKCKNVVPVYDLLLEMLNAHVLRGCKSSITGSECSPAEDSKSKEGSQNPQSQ
Sequence of Estrogen receptor (Homo sapiens) (P03372 whole entry, looked up): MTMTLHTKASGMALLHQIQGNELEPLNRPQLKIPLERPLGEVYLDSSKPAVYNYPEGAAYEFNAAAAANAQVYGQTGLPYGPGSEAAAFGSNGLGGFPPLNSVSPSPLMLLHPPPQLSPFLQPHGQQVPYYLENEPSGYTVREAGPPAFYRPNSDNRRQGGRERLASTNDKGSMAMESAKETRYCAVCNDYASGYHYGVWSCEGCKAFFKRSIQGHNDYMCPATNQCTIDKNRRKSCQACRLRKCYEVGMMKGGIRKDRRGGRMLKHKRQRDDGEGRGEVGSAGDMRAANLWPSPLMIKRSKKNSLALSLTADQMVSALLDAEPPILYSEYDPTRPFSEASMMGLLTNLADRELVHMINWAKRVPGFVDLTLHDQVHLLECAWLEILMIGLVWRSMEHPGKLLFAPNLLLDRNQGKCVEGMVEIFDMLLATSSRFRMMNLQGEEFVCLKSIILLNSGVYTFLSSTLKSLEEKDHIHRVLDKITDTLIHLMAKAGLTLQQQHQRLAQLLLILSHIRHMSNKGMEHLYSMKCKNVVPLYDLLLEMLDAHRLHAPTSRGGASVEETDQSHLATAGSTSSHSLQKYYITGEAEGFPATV
Sequence of Thyrotropin receptor (Homo sapiens) (P16473 whole entry, looked up): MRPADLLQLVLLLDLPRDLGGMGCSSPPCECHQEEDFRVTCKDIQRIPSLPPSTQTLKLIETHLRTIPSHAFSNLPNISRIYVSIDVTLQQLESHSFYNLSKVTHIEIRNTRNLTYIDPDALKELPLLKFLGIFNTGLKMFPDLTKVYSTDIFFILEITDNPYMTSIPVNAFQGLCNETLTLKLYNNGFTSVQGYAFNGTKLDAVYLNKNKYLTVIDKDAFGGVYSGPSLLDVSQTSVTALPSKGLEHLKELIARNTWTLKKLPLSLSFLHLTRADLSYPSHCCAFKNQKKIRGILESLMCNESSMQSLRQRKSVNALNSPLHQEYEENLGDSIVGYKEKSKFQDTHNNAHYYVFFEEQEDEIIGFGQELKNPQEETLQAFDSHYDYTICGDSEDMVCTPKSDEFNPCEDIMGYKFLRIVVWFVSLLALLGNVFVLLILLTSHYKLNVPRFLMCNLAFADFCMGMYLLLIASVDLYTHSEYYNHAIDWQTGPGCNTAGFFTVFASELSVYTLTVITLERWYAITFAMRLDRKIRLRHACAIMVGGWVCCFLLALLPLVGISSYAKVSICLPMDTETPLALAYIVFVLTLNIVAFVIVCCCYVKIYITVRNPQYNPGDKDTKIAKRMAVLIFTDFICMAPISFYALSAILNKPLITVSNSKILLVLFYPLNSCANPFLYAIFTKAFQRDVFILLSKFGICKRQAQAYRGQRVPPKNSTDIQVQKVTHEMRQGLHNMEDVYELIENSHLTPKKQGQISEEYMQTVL

COc1cc(C)ccc1C(C)C
not listed: [19] | [20]
inactive: all other assays above

CCOC(=O)COc1ccc2c(c1)CC(NCC(O)c1cccc(Cl)c1)CC2 (configuration not stated)
inactive: [5] | [6] | [7] | [8] | [10] | [12] | [13] | [14] | [16] | [17]
active: [19] 27.5 µM

Cc1ccc([N+](=O)[O-])cc1Cl
not listed: [6] | [13] | [19] | [20]
inactive: all other assays above

FC(F)(F)C(F)(F)C(F)(F)C(F)(F)C(F)(F)C(F)(F)C(F)(F)C(F)(F)Br
not listed: [19] | [20]
inactive: all other assays above

CCCCCCn1c(=O)c2c(ncn2C)n(C)c1=O
not listed: [4] | [9] | [13] | [17] | [18] | [19]
inactive: all other assays above

CC(C)O
not listed: [10] | [11] | [12] | [19] | [20]
inactive: all other assays above

CC(C)c1ccccc1
not listed: [1] | [11] | [12] | [13] | [19]
inactive: all other assays above

CCCCCCCCc1ccc(S(=O)(=O)O)cc1
active: [4] 19.2 µM | [13] 19.2 µM
not listed: [2] | [5] | [6] | [9] | [11] | [19] | [20]
inactive: all other assays above

CC1=C(CC(=O)O)c2cc(F)ccc2/C1=C\c1ccc(S(C)(=O)=O)cc1
not listed: [2] | [4] | [7] | [8] | [9] | [13] | [16] | [19]
inactive: all other assays above
